# Reference: the supplement of paper PMC11732987, “Enantioselective OTUD7B fragment discovery through chemoproteomics screening and high-throughput optimisation” (Communications Chemistry, 2025)
# Values without a mark were called inactive.
# Key:
# Test in all cases: log2 ratio of Biotin-Ahx-Ub-VS probe labelling (fragment/DMSO); higher = less target engagement (more negative = stronger competition), active = hit call of the paper (q ≤ 0.05, log2 ratio ≤ -1)
# Conditions in all cases: compound concentration: 200 uM; treatment time: 3 h
# [1] = molecular target: T1, USP19 (UniProt O94966)
# T1 sequence (whole entry): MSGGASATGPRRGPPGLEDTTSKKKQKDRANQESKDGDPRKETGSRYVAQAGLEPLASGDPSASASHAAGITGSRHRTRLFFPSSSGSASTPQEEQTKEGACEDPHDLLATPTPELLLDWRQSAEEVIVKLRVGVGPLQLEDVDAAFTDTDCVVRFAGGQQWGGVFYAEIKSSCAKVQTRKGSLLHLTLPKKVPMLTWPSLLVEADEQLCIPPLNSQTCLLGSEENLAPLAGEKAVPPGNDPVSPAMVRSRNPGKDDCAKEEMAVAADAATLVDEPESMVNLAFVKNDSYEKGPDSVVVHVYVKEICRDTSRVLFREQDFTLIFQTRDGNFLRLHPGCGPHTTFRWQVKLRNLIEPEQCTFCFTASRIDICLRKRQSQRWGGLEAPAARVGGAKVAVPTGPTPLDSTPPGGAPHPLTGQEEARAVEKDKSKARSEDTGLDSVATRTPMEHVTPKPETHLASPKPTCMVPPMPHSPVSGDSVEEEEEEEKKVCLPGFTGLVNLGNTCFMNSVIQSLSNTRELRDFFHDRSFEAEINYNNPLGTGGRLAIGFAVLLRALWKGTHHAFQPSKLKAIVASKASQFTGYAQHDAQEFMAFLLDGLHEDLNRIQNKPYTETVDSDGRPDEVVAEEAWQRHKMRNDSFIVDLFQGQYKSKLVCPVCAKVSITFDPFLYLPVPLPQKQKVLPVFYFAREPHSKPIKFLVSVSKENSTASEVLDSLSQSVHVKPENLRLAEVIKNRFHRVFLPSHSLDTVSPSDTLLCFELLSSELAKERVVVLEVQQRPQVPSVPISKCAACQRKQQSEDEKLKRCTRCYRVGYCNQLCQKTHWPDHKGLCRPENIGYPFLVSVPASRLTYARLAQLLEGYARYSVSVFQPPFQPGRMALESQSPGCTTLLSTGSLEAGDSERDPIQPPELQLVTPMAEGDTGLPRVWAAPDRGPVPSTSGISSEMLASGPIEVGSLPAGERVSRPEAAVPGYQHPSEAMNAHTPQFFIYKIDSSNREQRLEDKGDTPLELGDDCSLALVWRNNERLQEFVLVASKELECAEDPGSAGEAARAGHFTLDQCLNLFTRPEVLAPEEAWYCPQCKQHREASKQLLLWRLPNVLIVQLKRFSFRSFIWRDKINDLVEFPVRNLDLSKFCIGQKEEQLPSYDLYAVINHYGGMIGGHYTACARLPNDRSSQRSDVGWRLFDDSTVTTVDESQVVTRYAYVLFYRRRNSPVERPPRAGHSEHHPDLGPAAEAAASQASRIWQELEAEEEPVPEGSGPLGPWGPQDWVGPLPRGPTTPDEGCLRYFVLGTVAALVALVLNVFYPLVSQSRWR
# How it was run: (§1)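 Each value is an average log2 ratio of fragment to vehicle, tested by unpaired t-test. The underlying Spectronaut label-free quantities were global-median-normalised, and only proteins with ≥2 unique peptides were included. Triplicate HEK293T lysate samples (495 µg) were exposed to fragment at 200 µM or vehicle for 3 h, then to Biotin-Ahx-Ub-VS at 0.5 µM final for 1 h, before NeutrAvidin enrichment of labelled DUBs, LysC and trypsin digestion, and diaPASEF LC-MS/MS.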
# [2] = molecular target: USP24 (UniProt Q9UPU5)
# Sequence of USP24 (Q9UPU5 whole entry): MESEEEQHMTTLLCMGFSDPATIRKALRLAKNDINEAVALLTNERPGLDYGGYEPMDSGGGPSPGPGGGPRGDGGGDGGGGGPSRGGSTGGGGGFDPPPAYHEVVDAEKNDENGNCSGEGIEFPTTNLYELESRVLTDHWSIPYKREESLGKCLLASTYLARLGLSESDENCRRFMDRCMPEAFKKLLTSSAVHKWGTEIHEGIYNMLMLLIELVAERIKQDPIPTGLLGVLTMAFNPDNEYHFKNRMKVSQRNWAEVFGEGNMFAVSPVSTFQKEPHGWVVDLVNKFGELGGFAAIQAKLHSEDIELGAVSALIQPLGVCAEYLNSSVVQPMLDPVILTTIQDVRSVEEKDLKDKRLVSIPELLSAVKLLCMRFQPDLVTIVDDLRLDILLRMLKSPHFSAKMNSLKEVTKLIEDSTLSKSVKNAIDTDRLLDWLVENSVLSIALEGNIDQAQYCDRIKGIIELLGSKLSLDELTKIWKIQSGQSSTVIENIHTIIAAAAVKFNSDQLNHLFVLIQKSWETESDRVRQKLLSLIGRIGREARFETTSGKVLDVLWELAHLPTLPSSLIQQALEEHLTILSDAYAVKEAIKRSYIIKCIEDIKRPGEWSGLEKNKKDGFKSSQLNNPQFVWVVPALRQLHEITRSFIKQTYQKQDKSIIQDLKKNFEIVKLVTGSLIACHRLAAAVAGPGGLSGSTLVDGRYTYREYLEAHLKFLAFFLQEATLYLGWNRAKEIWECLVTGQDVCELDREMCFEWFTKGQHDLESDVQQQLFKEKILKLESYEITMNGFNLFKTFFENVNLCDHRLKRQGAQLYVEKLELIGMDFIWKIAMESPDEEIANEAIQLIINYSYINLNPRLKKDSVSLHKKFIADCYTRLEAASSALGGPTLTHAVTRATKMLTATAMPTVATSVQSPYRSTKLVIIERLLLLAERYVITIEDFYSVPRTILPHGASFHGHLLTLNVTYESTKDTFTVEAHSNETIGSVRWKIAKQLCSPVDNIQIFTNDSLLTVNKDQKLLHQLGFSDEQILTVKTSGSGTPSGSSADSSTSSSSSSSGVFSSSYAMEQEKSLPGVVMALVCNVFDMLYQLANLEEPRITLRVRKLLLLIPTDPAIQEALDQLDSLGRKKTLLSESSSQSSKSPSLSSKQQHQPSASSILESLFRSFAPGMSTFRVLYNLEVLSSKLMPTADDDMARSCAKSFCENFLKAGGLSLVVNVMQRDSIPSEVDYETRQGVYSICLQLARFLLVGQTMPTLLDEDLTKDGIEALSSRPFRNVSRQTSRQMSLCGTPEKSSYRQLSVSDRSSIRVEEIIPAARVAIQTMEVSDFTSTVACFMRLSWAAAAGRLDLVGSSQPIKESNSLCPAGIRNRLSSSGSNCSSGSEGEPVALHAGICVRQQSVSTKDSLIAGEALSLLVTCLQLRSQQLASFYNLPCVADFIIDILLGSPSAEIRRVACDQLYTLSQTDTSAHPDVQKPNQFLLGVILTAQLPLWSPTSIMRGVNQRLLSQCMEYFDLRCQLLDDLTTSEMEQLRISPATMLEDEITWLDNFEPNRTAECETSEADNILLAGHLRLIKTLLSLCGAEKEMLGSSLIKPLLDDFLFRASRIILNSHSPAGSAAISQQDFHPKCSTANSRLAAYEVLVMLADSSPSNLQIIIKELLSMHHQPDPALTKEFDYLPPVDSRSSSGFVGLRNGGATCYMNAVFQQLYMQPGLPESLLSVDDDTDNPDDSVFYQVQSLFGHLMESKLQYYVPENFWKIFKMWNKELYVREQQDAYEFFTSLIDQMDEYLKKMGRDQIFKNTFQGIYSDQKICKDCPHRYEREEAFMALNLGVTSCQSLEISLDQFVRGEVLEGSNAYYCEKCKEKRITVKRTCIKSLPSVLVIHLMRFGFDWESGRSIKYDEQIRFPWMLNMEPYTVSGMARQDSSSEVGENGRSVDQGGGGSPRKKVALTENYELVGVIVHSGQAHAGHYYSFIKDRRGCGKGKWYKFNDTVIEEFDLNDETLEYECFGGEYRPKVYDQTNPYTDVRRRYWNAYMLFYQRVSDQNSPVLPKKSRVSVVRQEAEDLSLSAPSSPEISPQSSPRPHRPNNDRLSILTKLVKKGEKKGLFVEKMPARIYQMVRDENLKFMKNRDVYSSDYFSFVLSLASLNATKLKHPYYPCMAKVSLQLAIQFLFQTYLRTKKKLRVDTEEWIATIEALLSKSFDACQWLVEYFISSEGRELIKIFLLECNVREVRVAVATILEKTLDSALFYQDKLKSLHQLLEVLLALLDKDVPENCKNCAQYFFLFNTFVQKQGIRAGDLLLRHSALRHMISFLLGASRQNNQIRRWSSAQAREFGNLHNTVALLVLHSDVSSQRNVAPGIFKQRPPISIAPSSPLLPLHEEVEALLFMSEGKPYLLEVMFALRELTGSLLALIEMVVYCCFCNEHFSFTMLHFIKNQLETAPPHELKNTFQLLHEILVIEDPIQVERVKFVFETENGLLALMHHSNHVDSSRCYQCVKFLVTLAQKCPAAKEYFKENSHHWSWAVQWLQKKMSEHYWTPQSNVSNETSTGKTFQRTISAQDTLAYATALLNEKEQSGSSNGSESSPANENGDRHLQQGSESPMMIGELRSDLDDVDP
# How it was run: as §1
# [3] = molecular target: T2, USP25 (UniProt Q9UHP3)
# T2 sequence (whole entry): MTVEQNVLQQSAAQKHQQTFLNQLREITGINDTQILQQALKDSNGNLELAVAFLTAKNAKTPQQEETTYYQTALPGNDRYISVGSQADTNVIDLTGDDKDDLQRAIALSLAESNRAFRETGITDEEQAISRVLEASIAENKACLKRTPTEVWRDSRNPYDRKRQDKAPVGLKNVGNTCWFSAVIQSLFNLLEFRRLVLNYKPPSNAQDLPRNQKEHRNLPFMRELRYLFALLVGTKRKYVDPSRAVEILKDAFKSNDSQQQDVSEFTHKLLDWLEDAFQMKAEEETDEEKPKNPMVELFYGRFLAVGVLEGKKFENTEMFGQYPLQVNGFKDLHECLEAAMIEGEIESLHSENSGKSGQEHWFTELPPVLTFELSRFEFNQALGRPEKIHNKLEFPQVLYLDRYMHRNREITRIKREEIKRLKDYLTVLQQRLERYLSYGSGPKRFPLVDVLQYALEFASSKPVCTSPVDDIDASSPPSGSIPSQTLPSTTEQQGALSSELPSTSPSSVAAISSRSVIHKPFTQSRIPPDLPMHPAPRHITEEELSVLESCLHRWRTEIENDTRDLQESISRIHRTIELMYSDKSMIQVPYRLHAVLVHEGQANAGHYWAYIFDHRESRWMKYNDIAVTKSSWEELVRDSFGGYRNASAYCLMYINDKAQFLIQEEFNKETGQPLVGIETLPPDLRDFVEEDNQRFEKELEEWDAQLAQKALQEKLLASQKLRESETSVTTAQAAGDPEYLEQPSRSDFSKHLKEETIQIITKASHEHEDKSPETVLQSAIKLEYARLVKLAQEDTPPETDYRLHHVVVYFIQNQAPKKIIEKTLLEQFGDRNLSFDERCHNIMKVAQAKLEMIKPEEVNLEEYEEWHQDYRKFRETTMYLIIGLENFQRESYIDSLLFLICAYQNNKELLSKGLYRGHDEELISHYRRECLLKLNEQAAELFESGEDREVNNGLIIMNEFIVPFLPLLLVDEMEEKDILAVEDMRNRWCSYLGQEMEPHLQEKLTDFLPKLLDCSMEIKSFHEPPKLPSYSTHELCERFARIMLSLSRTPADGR
# How it was run: as §1
# [4] = molecular target: T3, USP28 (UniProt Q96RU2)
# T3 sequence (whole entry): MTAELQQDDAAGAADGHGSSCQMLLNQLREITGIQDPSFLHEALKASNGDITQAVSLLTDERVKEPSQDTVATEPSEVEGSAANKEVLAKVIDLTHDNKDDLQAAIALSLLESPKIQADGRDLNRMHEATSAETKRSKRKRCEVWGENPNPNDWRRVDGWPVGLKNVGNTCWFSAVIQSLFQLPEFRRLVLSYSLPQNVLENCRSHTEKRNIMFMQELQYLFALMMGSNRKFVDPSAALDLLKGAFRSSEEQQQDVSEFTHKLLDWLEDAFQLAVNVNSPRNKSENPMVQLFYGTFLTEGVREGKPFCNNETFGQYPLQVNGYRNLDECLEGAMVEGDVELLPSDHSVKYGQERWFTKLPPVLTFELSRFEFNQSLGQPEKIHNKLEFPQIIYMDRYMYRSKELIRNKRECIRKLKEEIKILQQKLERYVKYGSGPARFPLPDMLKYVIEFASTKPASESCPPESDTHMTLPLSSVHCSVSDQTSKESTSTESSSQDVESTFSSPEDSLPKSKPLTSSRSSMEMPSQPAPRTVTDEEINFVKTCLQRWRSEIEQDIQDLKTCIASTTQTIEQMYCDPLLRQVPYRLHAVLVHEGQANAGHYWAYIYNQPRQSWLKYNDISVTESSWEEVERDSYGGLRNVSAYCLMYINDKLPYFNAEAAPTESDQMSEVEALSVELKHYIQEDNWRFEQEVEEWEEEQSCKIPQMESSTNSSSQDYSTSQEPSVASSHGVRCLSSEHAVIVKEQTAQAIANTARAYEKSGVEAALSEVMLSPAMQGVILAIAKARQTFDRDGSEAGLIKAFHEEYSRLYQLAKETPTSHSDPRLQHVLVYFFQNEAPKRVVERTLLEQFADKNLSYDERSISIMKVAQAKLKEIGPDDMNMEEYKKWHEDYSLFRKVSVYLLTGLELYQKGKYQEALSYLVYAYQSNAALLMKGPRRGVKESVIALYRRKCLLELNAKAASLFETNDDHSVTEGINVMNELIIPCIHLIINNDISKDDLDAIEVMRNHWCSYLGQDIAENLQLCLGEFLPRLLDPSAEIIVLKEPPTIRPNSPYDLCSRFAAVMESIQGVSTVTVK
# How it was run: as §1
smiles,measurement,setting,value
O=C(CCl)NC1CCOc2ccccc21 (centres undefined),log2 ratio of Biotin-Ahx-Ub-VS probe labelling,[1],-0.918
same,log2 ratio of Biotin-Ahx-Ub-VS probe labelling,[2],-1.01 (active)
same,log2 ratio of Biotin-Ahx-Ub-VS probe labelling,[3],-1.23 (active)
same,log2 ratio of Biotin-Ahx-Ub-VS probe labelling,[4],-1.6 (active)
